Reference: publication PMC5700166

The sequences below were run against T1, GST-Ap-NF-kB RHD (Exaiptasia pallida (Aiptasia), UniProt A0A913YAJ5 2-422) (assay: protein-binding microarray (PBM); PBM: ~300 nM protein, 6 mM HEPES pH 7.8, 80 mM KCl, 0.5 mM EDTA, 0.5 mM EGTA, 6% glycerol, 35 ng/ul poly-dIdC, 1% milk, 1 h, room temperature; Ap Aiptasia and Nv Nematostella (sea anemones) / Co Capsaspora / Aq Amphimedon (sponge) / Dm Drosophila / Hu human; RHD is the Rel homology domain; high values mean tight binding). Conditions: dsDNA, one strand shown.
T1 sequence: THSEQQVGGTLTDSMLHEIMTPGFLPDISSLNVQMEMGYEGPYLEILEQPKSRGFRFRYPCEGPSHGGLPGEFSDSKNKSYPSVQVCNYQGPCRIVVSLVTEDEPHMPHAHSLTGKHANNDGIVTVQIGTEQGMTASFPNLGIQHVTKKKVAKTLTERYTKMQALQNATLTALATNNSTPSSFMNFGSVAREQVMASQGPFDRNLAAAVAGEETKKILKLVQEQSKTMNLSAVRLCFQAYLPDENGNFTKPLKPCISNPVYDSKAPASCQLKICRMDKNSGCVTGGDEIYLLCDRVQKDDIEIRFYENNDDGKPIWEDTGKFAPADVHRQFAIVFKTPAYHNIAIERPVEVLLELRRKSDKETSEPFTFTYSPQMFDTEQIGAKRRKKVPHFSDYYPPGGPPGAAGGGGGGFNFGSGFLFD

Sequence | binding signal [z-score]
CCGATTAACATCAAAGAGCCCCCTGATGTTAATCGGGTCTTGATTCGCTTGACGCTGCTG | 4.73
CCGATTAACATCAGAAATGCCCCTGATGTTAATCGGGTCTTGATTCGCTTGACGCTGCTG | 4.03
CCGATTAACATCAAGGGGGATACTGATGTTAATCGGGTCTTGATTCGCTTGACGCTGCTG | 6.74
CCGATTAACATCAAAAGCCCCCATGATGTTAATCGGGTCTTGATTCGCTTGACGCTGCTG | 5.8
CCGATTAACATCAAACCACCCCCTGATGTTAATCGGGTCTTGATTCGCTTGACGCTGCTG | 3.91
CCGATTAACATCAGCCCCGGTGTTGATGTTAATCGGGTCTTGATTCGCTTGACGCTGCTG | 2.1
CCGATTAACATCAATTCCCCCCGTGATGTTAATCGGGTCTTGATTCGCTTGACGCTGCTG | 7.28
CCGATTAACATCAGGGGTAGAACTGATGTTAATCGGGTCTTGATTCGCTTGACGCTGCTG | 1.85
CCGATTAACATCAGGACCTTCCCTGATGTTAATCGGGTCTTGATTCGCTTGACGCTGCTG | 2.74
CCGATTAACATCACCCGGGTAAATGATGTTAATCGGGTCTTGATTCGCTTGACGCTGCTG | 1.42
CCGATTAACATCAGAAAATCACCTGATGTTAATCGGGTCTTGATTCGCTTGACGCTGCTG | 2.77
CCGATTAACATCACCCTCGAGGGTGATGTTAATCGGGTCTTGATTCGCTTGACGCTGCTG | 1.01
CCGATTAACATCAGGGCCTTTTGTGATGTTAATCGGGTCTTGATTCGCTTGACGCTGCTG | 1.85
CCGATTAACATCAATCCACCCCCTGATGTTAATCGGGTCTTGATTCGCTTGACGCTGCTG | 3.95
CCGATTAACATCAGGCGAACCCCTGATGTTAATCGGGTCTTGATTCGCTTGACGCTGCTG | 1.57
CCGATTAACATCAGGGAAACTTATGATGTTAATCGGGTCTTGATTCGCTTGACGCTGCTG | 3.98
CCGATTAACATCAGATAAACCCCTGATGTTAATCGGGTCTTGATTCGCTTGACGCTGCTG | 4.36
CCGATTAACATCAGGACATACCCTGATGTTAATCGGGTCTTGATTCGCTTGACGCTGCTG | 1.92
CCGATTAACATCAGGGGCTTCCATGATGTTAATCGGGTCTTGATTCGCTTGACGCTGCTG | 4.37

Sequence | binding signal [z-score]
CCGATTAACATCAGGACTGCCCCTGATGTTAATCGGGTCTTGATTCGCTTGACGCTGCTG | 3.49
CCGATTAACATCAGGAAATACCCTGATGTTAATCGGGTCTTGATTCGCTTGACGCTGCTG | 6.05
CCGATTAACATCAGGAAGATCCCTGATGTTAATCGGGTCTTGATTCGCTTGACGCTGCTG | 3.43
CCGATTAACATCAGGGAGTGCCCTGATGTTAATCGGGTCTTGATTCGCTTGACGCTGCTG | 2.83
CCGATTAACATCACGGAAACACCTGATGTTAATCGGGTCTTGATTCGCTTGACGCTGCTG | 1.22
CCGATTAACATCAGGATATCCCCTGATGTTAATCGGGTCTTGATTCGCTTGACGCTGCTG | 8.1
CCGATTAACATCAAAAAATCACCTGATGTTAATCGGGTCTTGATTCGCTTGACGCTGCTG | 2.88
CCGATTAACATCAAGGGAATTCCTGATGTTAATCGGGTCTTGATTCGCTTGACGCTGCTG | 7.9
CCGATTAACATCAAATCCCCCCCTGATGTTAATCGGGTCTTGATTCGCTTGACGCTGCTG | 8.93
CCGATTAACATCAAGGGGGGGACTGATGTTAATCGGGTCTTGATTCGCTTGACGCTGCTG | 6.81
CCGATTAACATCACGGAAATACCTGATGTTAATCGGGTCTTGATTCGCTTGACGCTGCTG | 1.01
CCGATTAACATCAGAAAAACACCTGATGTTAATCGGGTCTTGATTCGCTTGACGCTGCTG | 2.56
CCGATTAACATCAGGTGTTTCCATGATGTTAATCGGGTCTTGATTCGCTTGACGCTGCTG | 1.26
CCGATTAACATCACGGGCTTCCCTGATGTTAATCGGGTCTTGATTCGCTTGACGCTGCTG | 1.85
CCGATTAACATCAAATAAGCCCCTGATGTTAATCGGGTCTTGATTCGCTTGACGCTGCTG | 3.57
CCGATTAACATCAACTATCCCCCTGATGTTAATCGGGTCTTGATTCGCTTGACGCTGCTG | 5.83
CCGATTAACATCAGGAAAGGCCCTGATGTTAATCGGGTCTTGATTCGCTTGACGCTGCTG | 2.38
CCGATTAACATCAAAAAAACACCTGATGTTAATCGGGTCTTGATTCGCTTGACGCTGCTG | 3.14
